Reference: PubChem BioAssay (NCI)
This is part of a sample that, as a whole, favours compounds with a hit. Of some 79,000 tested, about 15% had one in any assay. Active and inactive are the calls of the source. Rule as the data show it: active = growth inhibition above about 70%; inactive = the rest.

Tests used:
[1] = NCI Yeast Anticancer Drug Screen. Data for the rad50 strain (AID 155);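 also: 0% = growth of vehicle-only cultures of the same strain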; conditions: S. cerevisiae rad50 strain growth inhibition; at 50.0 µM; stronger effect = higher value
Procedure, shortened: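 Vehicle-treated cultures provide the reference for the growth inhibition reported for compound-exposed, repair-deficient yeast.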

[2] = NCI Yeast Anticancer Drug Screen. Data for the mec2-1 strain (AID 157); conditions: S. cerevisiae mec2-1 strain, at 50.0 µM, stronger effect = higher value
Procedure, shortened: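 Cells of the genetically defined mec2-1 yeast strain are incubated with test compound. Inhibition of growth is calculated against vehicle-treated controls.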

[3] = NCI Yeast Anticancer Drug Screen. Data for the sgs1 mgt1 strain (AID 161);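 also: 0% = growth of cultures given vehicle only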; conditions: S. cerevisiae sgs1 mgt1 strain, at 50.0 µM, stronger effect = higher value
Procedure, shortened: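 Mutant yeast exposed to compound; growth scored against vehicle-only wells.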

[4] = NCI Yeast Anticancer Drug Screen. Data for the cln2 rad14 strain (AID 165);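 also: 0% = growth equal to vehicle treated cultures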; conditions: S. cerevisiae cln2 rad14 strain, at 50.0 µM, stronger effect = higher value
Procedure, shortened: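 The screen exposed genetically defined yeast (cln2 rad14) to test compounds and scored growth inhibition relative to vehicle-treated controls.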

[5] = NCI Yeast Anticancer Drug Screen. Data for the bub3 strain (AID 167); conditions: S. cerevisiae bub3 mutant strain, at 50.0 µM, stronger effect = higher value
Procedure, shortened: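 Mutant yeast screening strain plus compound; vehicle-treated cultures serve as the 0% inhibition reference.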

[6] = NCI Yeast Anticancer Drug Screen. Data for the mlh1 rad18 strain (AID 175); conditions: S. cerevisiae mlh1 rad18 strain growth inhibition; at 50.0 µM; stronger effect = higher value
Procedure, shortened: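 Compound-treated yeast growth, normalised to vehicle controls. Strain bears defined DNA repair mutations.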

Measured: growth inhibition

N#CC(c1ccccc1)N(CCCCCCN(C(=O)c1ccccc1)C(C#N)c1ccccc1)C(=O)c1ccccc1 (stereo not drawn)
inactive: [1] 17.1% | [2] 37% | [3] 20.3% | [4] 13.1% | [5] 40.4% | [6] -29.1%

O=C(O)C(SSC(C(=O)O)(c1ccccc1)c1ccccc1)(c1ccccc1)c1ccccc1
inactive: [2] 21.5% | [3] 54.6% | [4] 36% | [5] 12% | [6] 38%
active: [1] 71.8%

CCCCCCC(C)CC(=O)O (stereo not drawn)
inactive: [1] -4.7% | [2] -3.85% | [3] 0% | [4] -59% | [5] -7.2% | [6] -21%

CCCOC(=O)c1cc(C(=CCC[C@H]2CC[C@@]3(C)[C@@H](CC[C@@H]4[C@@H]3CC[C@]3(C)[C@@H](C(C)CCCC(C)C)CC[C@@H]43)C2)c2cc(Cl)c(O)c(C(=O)OCCC)c2)cc(Cl)c1O (stereo partly drawn)
inactive: [1] 8.7% | [2] -9.05% | [3] -0.55% | [4] 5.65% | [5] -4.05% | [6] -45%

O=C(Nc1ccc(F)cc1)c1ccc(Cl)cc1Cl
inactive: [1] -7.4% | [2] -28.4% | [3] -9% | [4] 13.7% | [5] -4.2% | [6] -2.35%

CC1NC(=O)OC1C(C)(C)C (stereo not drawn)
inactive: [1] 6.95% | [2] -2.8% | [3] -0.75% | [4] -19.1% | [5] -5.4% | [6] -4.55%

O=C(CNc1ccc(Cl)cc1Cl)NC1C=Cc2ccc(S(=O)(=O)Nc3ccc(Cl)cc3Cl)cc2C1=O (stereo not drawn)
inactive: [1] 34.5% | [2] 20.4% | [3] 44% | [4] 14.2% | [5] 29.1% | [6] 33.1%

CC1C(=O)N2C(=O)C(C)C(C)C(=O)N2C(=O)C1C (stereo not drawn)
inactive: [1] 1.8% | [2] -6.25% | [3] 7.9% | [4] -12.8% | [5] 3.85% | [6] -12.5%

NC(=O)c1ncccc1C(=O)O
inactive: [1] -9.2% | [2] -9.65% | [3] -18.6% | [4] 2.3% | [5] -13.6% | [6] -12.2%

CCCN(CCC)C(=O)c1ccc(C(C)C)cc1
inactive: [1] 11.2% | [2] 7.05% | [3] 19.1% | [4] -6.8% | [5] 9.7% | [6] 9.7%

CC(=O)OC(C(=O)N(c1ccccc1)c1ccccc1)c1ccccc1 (stereo not drawn)
inactive: [1] 3.5% | [2] 27.4% | [3] 10.9% | [4] 18.2% | [5] 7.35% | [6] 16.1%

O=CNc1ccccc1O
inactive: [1] -2.55% | [2] -17.5% | [3] -25% | [4] 19.9% | [5] -14.3% | [6] 14.9%

CCCS(=O)(=O)N1CCC(C)CC1
inactive: [1] 5.7% | [2] -21.1% | [3] 5.85% | [4] -8.65% | [5] -8.55% | [6] 1.6%

CC(CNC(=O)C12CC3CC(CC(C3)C1)C2)NC(=O)C12CC3CC(CC(C3)C1)C2 (stereo not drawn)
inactive: [1] 6.45% | [2] 11% | [3] -27.4% | [4] 7.85% | [5] -11.8% | [6] 14.3%

CCCCCCC1OCCO1
inactive: [1] 29.8% | [2] 2.8% | [3] 16.5% | [4] -12.8% | [5] -4.8% | [6] 15.1%

COc1ccc(/C(=N/N)c2ccccc2)cc1
inactive: [1] 3.6% | [2] -40.5% | [3] -23.6% | [4] -42.4% | [5] -18.8% | [6] -2.15%

O=C1OC2C(O)COC2(O)C1(O)Cc1c[nH]c2ccccc12 (stereo not drawn)
inactive: [1] 14.1% | [2] -6.4% | [3] -5.45% | [4] 0.5% | [5] 3.35% | [6] -11.2%

C1CCC(N(CCN(C2CCCCC2)C2CCCCC2)C2CCCCC2)CC1
inactive: [1] -38.5% | [2] -32.8% | [3] -26.7% | [4] 15.3% | [5] 5.6% | [6] -11.9%

C/C(=N\NC(=O)c1ccncc1)c1cccc(F)c1
inactive: [1] -57% | [2] -20.9% | [3] -51.2% | [4] -48.7% | [5] -67.8% | [6] -38%

CN(C)Cc1ccccc1COC(=O)/C=C/c1ccccc1
inactive: [1] 11.3% | [2] 7.5% | [3] 8.8% | [4] 10.1% | [5] 7.4% | [6] 8.95%

COC1OC(COC(=O)c2ccccc2)C(OC(=O)c2ccccc2)C(OC(=O)c2ccccc2)C1OC(=O)c1ccccc1 (stereo not drawn)
inactive: [1] -1.3% | [2] -30.8% | [3] -13.6% | [4] -9.4% | [5] -29.8% | [6] -14.8%

CCC1SC(N)=NC1=O (stereo not drawn)
inactive: [1] 16.1% | [2] 9.65% | [3] 24.7% | [4] 20.4% | [5] 10.2% | [6] 5.55%

CC(=O)NNC(=O)c1ccccc1CO
inactive: [1] -18.8% | [2] -15% | [3] -4.55% | [4] 10.4% | [5] -2% | [6] 20.9%

O=[N+]([O-])c1cc(Br)cc2c1nc(NCCO)c1ccccc12
active: [1] 90.8% | [2] 79.5% | [3] 96.8% | [4] 88.2% | [5] 86.8% | [6] 97%

O=C1C(Br)=C(Oc2ccccc2)C(=O)C(Br)=C1Oc1ccccc1
inactive: [1] 7.85% | [2] 11.4% | [3] 13.6% | [4] 1.05% | [5] 10.8% | [6] -8.45%

Nc1ncnc2c1cnn2-c1ccc(Cl)cc1
inactive: [1] 42% | [2] 9.15% | [3] 62.6% | [4] -7.2% | [5] 23.8% | [6] 48%

Cc1c2c(n3c(nc4ccccc43)c1C#N)N(c1ccc(Cl)cc1)CC2
inactive: [1] 1.1% | [2] -1.3% | [3] -10.8% | [4] 7.35% | [5] -6.4% | [6] -15.3%

C=CNC(=O)NC(=O)CSc1nnc(-c2ccccc2NC(=O)C(F)(F)F)c(=O)[nH]1
inactive: [1] 5.7% | [2] -4.95% | [3] -4% | [4] 14.9% | [5] 30.9% | [6] 5.4%

C[N+](C)(C)C12CCCCCC1SC2 (stereo not drawn)
inactive: [1] 15.6% | [2] 6.7% | [3] 9.55% | [4] -26.6% | [5] -16.1% | [6] 5.1%

CCCCN(CCCC)CC(O)c1cccc2c1cc(Cl)c1ccccc12 (stereo not drawn)
active: [1] 99.2% | [2] 99.6% | [3] 99.5% | [4] 98.5% | [5] 98.5% | [6] 99.3%

CSc1nn(C)c2cc(C)c3ccccc3[n+]12
inactive: [1] 20.4% | [2] -7.8% | [3] -10.2% | [4] 7.25% | [5] 4.6% | [6] -16.4%

CCc1nnc(CC)n1NCCCC(=O)O
inactive: [1] 26.3% | [2] 24.2% | [3] 20.8% | [4] 18.2% | [5] 24.9% | [6] 15.7%

O=C(O)CCC(=O)c1ccc[nH]1
inactive: [1] 7.3% | [2] -23.2% | [3] -30.1% | [4] 19.2% | [5] 15.1% | [6] -19.1%

CC(C)NNC(N)=O
inactive: [1] -0.2% | [2] 1.7% | [3] -0.8% | [4] -8.1% | [5] 12.4% | [6] -5.65%

Nc1nc(N)c2ncn(Cc3c(Cl)cccc3Cl)c2n1
inactive: [1] -3.75% | [2] -3.95% | [3] 1.9% | [4] 6.8% | [5] 4.15% | [6] -9.65%

N#CCCc1nc(N)nc(N)n1
inactive: [1] -19.7% | [2] -3.7% | [3] -26.9% | [4] -60.3% | [5] -17.7% | [6] 5.85%

Cc1ccc(NC(=S)/N=C/c2c(O)[nH]c(=O)[nH]c2=O)c(C)c1
inactive: [1] -9.4% | [2] -20.4% | [3] -15.8% | [4] -4.85% | [5] -24.5% | [6] 2.05%

CCOC(=O)c1c(-c2ccc(OC)cc2)c(C#N)c(=S)n(C2OC(CO)C(O)C(O)C2O)c1-c1ccccc1 (stereo not drawn)
inactive: [1] 6.7% | [2] -29% | [3] -20% | [4] -11.6% | [5] -12.4% | [6] 2.95%

C[S+](C)CCOC(=O)C(=[N+]=[N-])c1ccc([N+](=O)[O-])cc1
inactive: [1] 32.5% | [2] 9.8% | [3] 44.3% | [5] 9.9% | [6] 59.4%
